Usually inhibition stands for the drop in the measured response relative to a control, in per cent.

Each structure is given as a SMILES string. About 3,000 (1%) of roughly 290,000 compounds were called active. Cut-off read from the data, not from the text of the source: active = inhibition mostly above about 36% (no sharp cut-off); inactive = mostly below about 34%. For the sample, actives were picked, then their nearest neighbours and some compounds at random.

A short description of the test: inhibition of NOD1-driven NF-kB reporter – cell-based, luminescence, uHTS, primary screen (AID 1578).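 Note: HEK-293T reporter cells stimulated with the NOD1 agonist gamma-tri-DAP.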 As to conditions: NOD1-driven NF-kB luciferase reporter cells, at 4 µM, stronger effect = higher value. In general terms: In a reporter assay the amount or activity of a reporter protein is the signal.
For `c1ccc(-c2nnnc3ccccc23)cc1`, the inhibition is -26.7% (inactive).
Take `Cc1cc2cc(CCNC(=O)c3cccc([N+](=O)[O-])c3)c(=O)[nH]c2cc1C`: the inhibition was 3.3% (inactive).
With `Cc1nnc(SCc2cn3ccsc3n2)n(N)c1=O` the figure was 8.4% (inactive); with `Cc1ccc(C)c(OC(=O)c2ccncc2)c1`, 54.5% (active).
In the case of `O=C(Nc1ccc(NC(=O)c2ccccc2Cl)cc1)c1cccnc1`, the inhibition was -48.1% (inactive).
For `COc1ccc(/C=C2\SC(=O)N(CCc3nnc(N)s3)C2=O)cc1` the value was 1.5% (inactive).
With `COc1ccc(NC(=O)Nc2cnccn2)c(OC)c1` the figure was -27.1% (inactive); with `CCOc1ccc(OCC)c(NC(=O)CN2CCN(c3cccc(C)c3)C(C)C2)c1` (stereo not drawn), 29.9% (inactive).
For `CC(C)c1ccc(C(O)c2nc3ccccc3n2C)cc1` (stereo not drawn) the value was 76.4% (active).
Turning to `O=C(c1cccc([N+](=O)[O-])c1)c1ccccn1`, the inhibition was -6.3% (inactive).
For the compound `Cc1cccc2sc(NC(=O)CSc3cn[nH]n3)nc12`, the inhibition is 19% (inactive).
For `COC(=O)Cn1c(=O)c(C(=O)CCl)c(N)n(Cc2ccccc2)c1=O` the value was 69.8% (active); for `CCOC(=O)CSc1ccc2nnc(-c3ccccc3)n2n1`, -21.3% (inactive).
As for `COc1ccc(F)cc1S(=O)(=O)NCCN1CCOCC1`, the inhibition is 15.5% (inactive).
In the case of `Cc1cccc(NC(=S)/N=C(\N)Nc2nc(C)c3cc(C)ccc3n2)c1`, the inhibition was 23.1% (inactive).
With `O=C1OCCC1Sc1nnc(-c2ccc(Br)cc2)o1` (stereo not drawn) the figure was -16% (inactive); with `COc1cc(/C=N/NC(=O)C2C3CCCCC32C)cc(Br)c1O` (stereo not drawn), 6.5% (inactive).
With `C=CCOc1ccc2ccccc2c1/C=N/O` the figure was -6.7% (inactive); with `COc1ccc(-c2nc3ccccc3c(=O)n2NC(=O)Cc2ccccc2)cc1`, -18.8% (inactive); with `Cc1cc(=O)n2[nH]c(C)c(-c3ccccc3)c2n1`, -4.2% (inactive).
In the case of `Cc1ccc(NC2=CC(=O)CC(c3ccc(Cl)cc3)C2)cc1` (stereo not drawn), the inhibition was -10.3% (inactive).
For `CS(=O)(=O)N(CC(=O)NCC1CCCO1)c1cc(Cl)ccc1Cl` (stereo not drawn) the value was 2.4% (inactive).
For `O=C(C1=C(c2ccccc2)C(=O)c2ccccc2C1=O)c1ccccc1` the value was 1.2% (inactive); for `CC(C)(C)c1ccc(C(=O)N/N=C/c2cccc(Cl)c2)cc1`, 72.3% (active); for `CCn1c(=O)c(C(C)=O)c(O)c2ccccc21`, -17% (inactive).
For `Cc1cc(N2CCN(c3nc(-c4ccc([N+](=O)[O-])cc4)cs3)CC2)c2ccccc2n1` the value was 3.5% (inactive); for `CC(C)COc1ccc(/C(O)=C2/C(=O)C(=O)N(CCN(C)C)C2c2ccncc2)cc1` (stereo not drawn), -0.8% (inactive); for `Cn1ccs/c1=N\C(=O)Nc1cccc(Cl)c1`, 110% (active).
Regarding `COc1ccc(OC)c(/C=N\NC(=O)c2ccc(-c3ccccc3)cc2)c1`, the inhibition is -32% (inactive).
In the case of `CC(C)N=C(NS(=O)(=O)c1ccccc1)C(Cl)(Cl)Cl`, the inhibition was 62.8% (active).
With `COc1ccc(CCNC(=O)CNC(=O)c2nn(-c3ccc(OC)c(OC)c3)c(=O)c3ccccc23)cc1OC` the figure was -4.9% (inactive); with `CCOc1ccc(S(=O)(=O)Nc2cc(C)ccn2)c2ccccc12`, 5.2% (inactive).
With `O=S(=O)(c1cccs1)N1CN(Cc2ccc(F)cc2)c2nc3ccccc3nc21` the figure was 6.3% (inactive).
On to `CNS(=O)(=O)c1cc(N(C)S(=O)(=O)c2ccc(C)cc2)c(C)cc1C`, for which the inhibition is -1.6% (inactive).
For the compound `O=C(Nc1ccccc1)c1cnc2ccccc2n1`, the inhibition is -56.8% (inactive).
For `O=S1(=O)CCOCCCN1Cc1cccc(C(F)(F)F)c1` the value was 56.8% (active).
With `Cc1ccsc1/C=N/n1cnnc1` the figure was -5.7% (inactive); with `O=C(CSc1nc2cccnc2n1Cc1ccccc1)NCc1ccco1`, 8.8% (inactive).
With `O=C1c2ccccc2C(=O)N1c1ncc(Cc2ccc(Cl)cc2)s1` the figure was 25.4% (inactive).
Turning to `COc1ccc(OC)c2c1sc(=NC(=O)c1cccc(N3C(=O)CCC3=O)c1)n2C`, the inhibition is -1.9% (inactive).
With `C[C@H](NC(=O)[C@@H]1Cc2ccccc2CN1)C(=O)NC1CCCC1` the figure was -25.1% (inactive).
In the case of `COc1ccc2[nH]c(=O)c(CNc3ccccc3C)cc2c1`, the inhibition is -10.6% (inactive).
With `CCCCC(=O)Nc1ncc([N+](=O)[O-])s1` the figure was -10.8% (inactive).
Turning to `COc1ccccc1NC(=O)Cc1coc2cc(C)ccc12`, the inhibition is -17.5% (inactive).
With `CC1CCC(NC(=O)COc2ccccc2C(N)=O)CC1` (stereo not drawn) the figure was -22% (inactive); with `CCOc1ccc(-c2nc(N)ncc2-c2ccc(OC)cc2)c(O)c1`, 7.2% (inactive).
In the case of `Cc1nc2ccccc2cc1C(=O)Nc1ccccc1Cl`, the inhibition is -21.8% (inactive).
With `CC/C=C/C(=O)N1CC2(CC(c3cccc(NC(=O)c4ccccc4)c3)=NO2)C[C@@H]1C(N)=O` (stereo partly drawn) the figure was 20.5% (inactive); with `O=[N+]([O-])c1ccc(N2CCN(C(=S)NCc3ccc(Cl)cc3)CC2)cc1`, 89% (active).
With `Cc1ccc(C)c(NC(=O)COC(=O)c2cccc3c2C(=O)c2ccccc2C3=O)c1` the figure was 16.2% (inactive); with `CCCCNS(=O)(=O)c1ccc2nc(SCC(=O)Nc3sccc3C#N)[nH]c2c1`, 65.5% (active).
For `O=C(O)CSCC(=O)N1CCc2c([nH]c3ccccc23)C1C(F)(F)F` (stereo not drawn) the value was -8.5% (inactive); for `COCCN(C(=O)C(=O)NC1CCCC1)C(C(=O)NC1CCCC1)c1ccccc1F` (stereo not drawn), -25.2% (inactive).
On to `N#CC1=C(S)N(c2ccc(F)cc2)C(c2ccco2)NC1=O` (stereo not drawn), for which the inhibition was -47.2% (inactive).
For `CC(NS(=O)(=O)c1ccc(Br)cc1)c1ccccc1` (stereo not drawn) the value was -16.8% (inactive); for `CCC(CC)C(=O)N1c2ccc(F)cc2CCC1C` (stereo not drawn), 8% (inactive); for `Cc1c(Cl)c(C(=O)N2CCCc3ccccc32)nn1C`, 0.6% (inactive).
With `CC1CCN(C(=O)C2CCN(S(=O)(=O)c3ccc(-n4cnnn4)cc3)CC2)CC1` the figure was -10.6% (inactive); with `CN1C(=S)SC(/[N+]([O-])=C\c2ccc(Cl)cc2)C1(C)C` (stereo not drawn), 84.4% (active).
With `O=C(NCCc1ccco1)C(=O)NCC1OCCCN1S(=O)(=O)c1ccc(F)cc1` (stereo not drawn) the figure was 10.4% (inactive); with `O=C(CSc1nnnn1-c1ccccc1)Nc1ccc(Cl)cc1`, 18.8% (inactive).
For `CCC(CC)c1nnc(NC(=O)c2ccc(N3CCCC3=O)cc2)s1`, the inhibition was -14.4% (inactive).
As for `CC(NC(=O)CSc1ncn[nH]1)c1ccc(Cl)cc1Cl` (stereo not drawn), the inhibition is -18% (inactive).
